# Bioassay records as filed in PubChem BioAssay.
# An excerpt weighted towards active compounds, which were near 3.1% of everything screened.
# EPAC1 agonist: validation of human EPAC1 agonists; O95398; EPAC1 Rap1b BODIPY-GDP exchange, fluorescence; Potency, µM, for inactives: max response, positive = active, usual class: activators; 16,000 tested, 1% active; further: nearly all actives have a fitted effect of over 70% in size
# Target sequence (O95398 whole entry, looked up): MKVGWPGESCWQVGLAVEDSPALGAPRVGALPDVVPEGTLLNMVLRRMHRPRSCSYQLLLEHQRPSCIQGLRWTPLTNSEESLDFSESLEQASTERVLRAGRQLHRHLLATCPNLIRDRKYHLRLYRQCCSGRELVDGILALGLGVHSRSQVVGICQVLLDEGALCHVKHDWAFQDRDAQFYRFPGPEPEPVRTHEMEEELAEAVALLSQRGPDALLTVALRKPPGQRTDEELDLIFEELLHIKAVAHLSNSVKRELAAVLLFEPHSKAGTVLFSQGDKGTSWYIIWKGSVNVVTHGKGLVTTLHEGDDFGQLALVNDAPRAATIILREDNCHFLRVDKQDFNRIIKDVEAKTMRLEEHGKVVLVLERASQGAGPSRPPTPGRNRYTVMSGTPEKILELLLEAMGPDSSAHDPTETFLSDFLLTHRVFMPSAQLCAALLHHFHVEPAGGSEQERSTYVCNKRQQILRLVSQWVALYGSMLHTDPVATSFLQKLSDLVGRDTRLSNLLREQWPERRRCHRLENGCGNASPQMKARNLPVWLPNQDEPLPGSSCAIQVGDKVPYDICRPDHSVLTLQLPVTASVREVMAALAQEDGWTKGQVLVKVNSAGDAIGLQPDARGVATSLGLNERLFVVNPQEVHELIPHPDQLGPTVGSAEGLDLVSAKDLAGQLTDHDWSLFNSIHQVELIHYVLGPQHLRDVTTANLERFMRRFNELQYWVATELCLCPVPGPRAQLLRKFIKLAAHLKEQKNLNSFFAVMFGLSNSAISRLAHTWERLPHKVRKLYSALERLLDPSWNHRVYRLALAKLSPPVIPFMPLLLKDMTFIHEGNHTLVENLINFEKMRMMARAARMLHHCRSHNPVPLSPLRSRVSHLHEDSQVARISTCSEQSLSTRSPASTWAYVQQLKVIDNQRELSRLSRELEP
# EPAC2 ant val: human EPAC2 antagonism, validation; Q8WZA2; EPAC2 Rap1B BODIPY-GDP exchange, fluorescence; Potency, µM (titrated, usually from 112 µM), for the others: at the top dose activity, negative = inhibition, most hits filed as inhibitors; 16,000 tested, 1.7% active; AID 1645886;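 further: 100% = activation by cAMP agonist control; nearly all actives have a fitted effect of over 40% in size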
#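 Fluorescent exchange read-out: 100 nM EPAC2 with 250 nM RAP1B–BODIPY-GDP and 50 uM GDP; BODIPY-GDP release lowers fluorescence. Read at 480/540 nm every 5 min for 30 min at room temperature; normalized to 6.5 mM cAMP.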
# Numbers without * were called inactive; i = inactive; ? = inconclusive; ! = not active in a repeat; [ ] = dose if it differs, or a comment. The call rests on the fitted dose curve; in most records, active means well fitted curve in the direction sought with a large enough effect; inconclusive means small, poorly fitted or top-dose-only effect, or another doubt; inactive means no such curve, though single readings can be large; an effect the other way counts as inactive or inconclusive. Unless noted, on the % scale 0 is the no-effect control and ±100 the full control effect; potency means the concentration at half of the fitted maximal effect.
SMILES,EPAC1 agonist,EPAC2 ant val
CCOc1nc2cccc(C(=O)OC(C)OC(=O)OC3CCCCC3)c2n1Cc1ccc(-c2ccccc2-c2nn[nH]n2)cc1 (stereo not given),?,56µM*
C=CCCCCCCCCCCCC(O)CC(O)COC(C)=O (stereo not given),-118%,?
CC(=O)c1ccc(F)c(-c2cc(C)cc3c2OC(CNC(=O)c2cnc4ccccn4c2=O)C3)c1 (stereo not given),11%,?
O=C(CO)[C@@H](O)[C@H](O)[C@H](O)CO,-71%,9%
COc1ccc(C(=O)NCC2Cc3c(F)ccc(-c4nc(C)cnc4C)c3O2)cc1F (stereo not given),-8%,?
CN1CCN(c2nc(-c3ccc(N(C)C)cc3)nc3ccccc23)CC1,-8%,-4%
C[C@H](CSC(=O)c1ccccc1)C(=O)N1C[C@@H](Sc2ccccc2)C[C@H]1C(=O)O,-21%,5%
Nc1cccc2c(N)cccc12,29%,?
CCCCCCCC/C=C\C/C=C\C/C=C\CCCC(=O)NCCO,-33%,-21%[11.4 µM]
O=S(c1cc(Cl)cc(Cl)c1O)c1cc(Cl)cc(Cl)c1O,-3%,?
CCC(=O)O[C@@H]1CC(=O)O[C@H](C)C/C=C/C=C/[C@@H](O)[C@H](C)C[C@H](CC=O)[C@H](OC2O[C@H](C)[C@@H](O[C@H]3C[C@@](C)(O)[C@@H](OC(=O)CC)[C@H](C)O3)[C@H](N(C)C)[C@H]2O)[C@H]1OC (stereo not given in full),10%,36%[29.6 µM]
COc1ccc(/C=C/C(=O)c2ccc(O)cc2O)cc1,17%,-18%
COc1ccc2c(c1)c(CC(=O)O)c(C)n2Cc1ccc(Cl)cc1,1%,-25%
CN(C)c1ccc(/C=C/c2ccnc3c2ccc2ccccc23)cc1,?,33%
CC[N+](C)(C)c1ccc(/C=C/c2ccnc3ccccc23)cc1,-130%,45µM*
CCOC(=O)[C@H](CCc1ccccc1)N[C@@H](C)C(=O)N1[C@@H](C(=O)O)C[C@@H]2CCC[C@@H]21,45µM*,i
CCCCC(=O)OCC(=O)[C@H]1[C@H](C)C[C@H]2[C@@H]3C[C@H](F)C4=CC(=O)C=C[C@]4(C)[C@@]3(F)[C@@H](O)C[C@@]21C,-24%,-23%
O=c1c(-c2ccc(O)cc2)coc2cc(O)cc(O)c12,-5%,-18%
Cc1cc(C(=O)NCc2nc(-c3cccc(NC(=O)c4cc(C)oc4C)c3)oc2C)nc(C)n1,4%,-16%
COc1cccc(Nc2ncc3nc(-c4ccc(F)cc4)c(=O)n(C)c3n2)c1,-72%,-5%
C[C@@H]1CCC(=O)N(CC[C@H](Oc2ccccc2)c2ccccc2)CC1,-19%,79µM*
Cc1cnc(SCc2ccccn2)nc1C1CCCN(C(=O)c2cccc(-c3cccc(F)c3)c2)C1 (stereo not given),15%,?
CCCCCCC/C=C\CCCCCCCCC(=O)O,-26%,28µM*
O=c1c(-c2cccs2)nc2cnc(Oc3ccccc3)nc2n1C1CC1,-22%,-22%
CN1CCN(c2ncc3nc(-c4cn(C)c5ccccc45)c(=O)n(CCC#N)c3n2)CC1,112µM*,90%
SMILES,EPAC1 agonist,EPAC2 ant val
CC1(C)C2CC[C@]3(C)[C@H](C(=O)C=C4[C@@H]5C[C@@](C)(C(=O)O)CC[C@]5(C)CC[C@]43C)[C@@]2(C)CC[C@@H]1O[C@H]1O[C@H](C(=O)O)[C@@H](O)[C@H](O)[C@H]1O[C@@H]1O[C@H](C(=O)O)[C@@H](O)[C@H](O)[C@H]1O (stereo not given in full),4%,?
COCC(=O)N1CCC2(CC1)CCN(C(=O)Nc1cccc(C#N)c1)CC2,126µM*,-21%
O=C(O)[C@@H]1C[C@H](CP(=O)(O)O)CCN1,-34%,-24%
OCCN(CCO)c1ccc(/C=C/c2ccnc3ccccc23)cc1,27%,-22%
COc1ccc(-c2oc3ccccc3c(=O)c2O)cc1,-5%,-10%
CO[C@@H]1[C@@H](O[C@@H]2O[C@H](C)[C@@H](O[C@H]3C[C@@](C)(O)[C@@H](OC(=O)CC(C)C)[C@H](C)O3)[C@H](N(C)C)[C@H]2O)[C@@H](CC=O)C[C@@H](C)C(=O)/C=C/C2OC2C[C@@H](C)OC(=O)C[C@H]1OC(C)=O (stereo not given in full),-17%,1%
Nc1ccc2cc3ccc(N)cc3nc2c1,100µM*,i
CCC(C)(C)C(=O)OC1CC(C)C=C2C=CC(C)C(CCC3CC(O)CC(=O)O3)C21 (stereo not given),6%,i
COC(=O)[C@H]1[C@H]2C[C@@H]3c4[nH]c5cc(OC)ccc5c4CCN3C[C@H]2C[C@@H](OC(=O)COc2ccc(OC)cc2)[C@@H]1OC,1%,-2%
CN(Cc1ccco1)c1nc(-c2cccc(C#N)c2)nc2ccccc12,100µM*,-12%
Cc1cnc2ccccc2c1/C=C/c1ccc(N(C)C)cc1,100µM*,-34%
